# Test results from PubChem BioAssay AID1347073 (National Center for Advancing Translational Sciences (NCATS), 2019).
# Hit rate of the full screen: of about 45,000 compounds, about 200 (0.44%) were called active. Another 7% or so got no clear call; they are omitted. What follows is part of a selection rich in actives, with near analogues and random picks from the rest. Values without a mark were called inactive. Calls come from the whole dose curve; as a rule, active = well fitted activation curve with a large enough effect; inconclusive = small, poorly fitted or top-dose-only effect; inactive = no such curve, though single readings can be large or run the other way.
# Experiment: qHTS of TDP-43 Inhibitors: NCGC Sytravon Library Screen; note: nearly all actives have a fitted effect of over 55% in size; for growth rescue (activation): 0% is about no effect
# Conditions: yeast TDP-43 toxicity rescue, BacTiter-Glo growth, 24 h; series mostly up to 46.1 µM; growth rescue (activation): at the top concentration
# Source text: The goal of this project is to identify new chemical probes capable of reversing the toxicity associated with TDP-43 which is associated with frontotemporal lobar degeneration and amyotrophic lateral sclerosis. These compounds will provide a complementary approach to deciphering the tangled mechanisms of toxicity and protection that we have uncovered through genome-wide genetic screens and are beginning to uncover in a large-scale proteomics analysis with mass spectroscopy. To this end, a miniaturized assay was developed to be screened against the Molecular Libraries Small Molecule Repository (MLSMR) to discover TDP-43 inhibitors. Please note that in the set-up this yeast-based assay compounds that inhibit as TDP-43, have a read-out as activators. NIH Chemical Genomics Center [NCGC] NIH Molecular Libraries Probe Centers Network [MLPCN] Assay Submitter (PI): Susan Lindquist, Whitehead Institute/MIT MLPCN Grant: R21 NS060957
# Dispense 2.5 microL yeast galactose medium per 1536-well plate, pin compound, dispense 2.5 microL TDP-43 expressing yeast in galactose medium at OD600=0.02 (pregrown in raffinose medium to mid-log phase) per well, incubate for 24 hr at 30 deg C, and cell growth will be measured using 5 microL of Bactiter/Glo reagent to entire plate and read using Luminescence Protocol in ViewLux.
# Potency is the fitted concentration of half-maximal effect.
Structure (SMILES),growth rescue (activation),Potency
O=C(NCCCN1CCOCC1)c1cc(-c2cccc(O)c2)on1,-3.23%,
Cc1cccc(NC(=O)c2ccc([N+](=O)[O-])o2)c1,-89%,
CC(C)c1nc2sc3c(c2c(=O)n1N)CC(C)(C)OC3,20.6%,
Cc1ccc(C(=O)NNC(=O)CSc2nnc3ccccn23)cc1,5.26%,
COc1ccc(C(=O)NC2CCN(C(=O)Nc3ccc(F)cc3)CC2)cc1,4.62%,
COc1ccc(CNc2ncnc3ccccc23)cc1,-6.94%,
COC(=O)CCNC(=O)c1ccc2[nH]c(C)c(C)c2c1,-8.44%,
CCOc1ccc(NC(=O)CCC(=O)NNC(=O)NC2CCCCC2)cc1,-6.88%,
O=S(=O)(Nc1ncnc2sccc12)c1cccc(F)c1,19.2%,
CN(CCc1ccccn1)C(=O)CCC1CCCN(Cc2ccccc2OC(F)F)C1 (configuration not stated),1.51%,
Cc1ccc(OCC(=O)NCCCNC(=O)c2ccco2)cc1C,9.61%,
O=C(NC1CCCC1)C(c1c(F)cccc1Cl)N(C(=O)c1csnn1)C1CC1 (configuration not stated),13.1%,
O=C(NNS(=O)(=O)c1ccc(F)cc1)C1CCCCC1,15.8%,
COc1ccc(NC(=O)N2CCCC(C(=O)Nc3ccccc3OC)C2)cc1 (configuration not stated),18.1%,
CCOc1cc(NC(=O)CCl)c(OCC)cc1NC(C)=O,-3.67%,
O=C(O)CC/C(=C\c1cc2c(cc1Br)OCO2)c1nc2ccccc2s1,14.9%,
COc1ccc(-n2cnnc2SCC(=O)Nc2cccc(S(N)(=O)=O)c2)cc1,-0.153%,
CCOC(=O)Cc1csc(NC(=O)CSc2ccc(Br)cc2)n1,,12.6 µM (active)
CC(=O)NC(Cc1ccc(F)c(F)c1)C(=O)NC1CCN(c2nnnn2-c2ccccc2)CC1 (configuration not stated),-0.882%,
O=C(CN1CCC(O)(c2cccc(C(F)(F)F)c2)CC1)NCCc1ccccc1,-14.5%,
CC(CC(=O)N1CCN(S(=O)(=O)c2ccccc2)CC1)n1cncn1 (configuration not stated),-14.2%,
O=C1c2ccccc2C(=O)c2c1cccc2N1CCN(C/C=C/c2ccccc2)CC1,24.5%,
Cc1cc(C)nc(N/N=C/c2c(C)oc3ccccc23)n1,13.5%,
CN(c1ccccc1)S(=O)(=O)c1cccc(NC(=O)Cc2c(F)cccc2Cl)c1,9.22%,
CCOC(=O)c1oc2c(CN3CCN(CCO)CC3)c(O)c(CC)cc2c(=O)c1-c1nc2ccccc2s1,-2.19%,
COc1cc(C(c2c(NC(=O)c3ccco3)sc(C)c2C)N2CCOCC2)cc(OC)c1OC (configuration not stated),20.2%,

Structure (SMILES),growth rescue (activation),Potency
CCN(CC(=O)Nc1ccccc1C(=O)NC1CC1)Cc1cccs1,14.9%,
CCOc1ccc(S(=O)(=O)N2CCC(C(=O)NCc3ccccn3)CC2)cc1Cl,-4.66%,
CC1(C(=O)NS(=O)(=O)c2ccc(Cl)cc2)CCN1C(=O)CC1CCCC1 (configuration not stated),5.06%,
Cc1ccc(CN(CC(=O)NCC2CCCO2)S(=O)(=O)c2ccc(C)cc2)cc1 (configuration not stated),21%,
Cc1nc2c(OCc3ccc(Cl)cc3Cl)cccn2c1N(C)CC1CC1,-1.5%,
CCNc1nc(NCC)nc(N/N=C/c2ccc(O)c(OC)c2)n1,8.29%,
NS(=O)(=O)c1ccc(CCNc2nc(C(F)(F)F)nc3ccccc23)cc1,10.7%,
O=C(COC(=O)c1ccc([N+](=O)[O-])o1)NC12CC3CC(CC(C3)C1)C2,9.8%,
CC1(C(=O)Nc2cccc3cccnc23)CCN1C(=O)CCC1CCCC1 (configuration not stated),23.9%,
CCOC(=O)Cc1csc(SCc2cc(=O)oc3cc(O)ccc23)n1,2.23%,
COC(=O)c1c(NC(=O)CN2C(=O)NC(CCc3ccccc3)C2=O)sc2c1CCCCC2 (configuration not stated),-21.8%,
O=C(c1cccc(S(=O)(=O)N2CCCC2)c1)N(Cc1ccco1)C1CCS(=O)(=O)C1 (configuration not stated),2.24%,
COc1ccc(CCNC2=CC(=O)CC(C)(C)C2)cc1,-5.94%,
CCCC(=O)Nc1ccc2c(c1)nc(CCNC(=O)c1ccco1)n2C,-7.12%,
N#Cc1nc(Cc2cccc3ccccc23)oc1NCc1ccc2c(c1)OCO2,,12.6 µM (active)
O=C(NCc1cccnc1)c1cc(C2CCCN(C(=O)CCCc3ccccc3)C2)on1 (configuration not stated),2.36%,
COCCNC(=O)CN(Cc1ccco1)C(=O)CCC(=O)Nc1nccs1,2.54%,
COCCNC(=O)CSc1nc2sccc2c(=O)n1-c1ccccc1,1.63%,
COCCNC(=O)C1(C)CCCN(Cc2cccc(F)c2)C1 (configuration not stated),-16.4%,
O=C(c1cnccn1)N1CCN(S(=O)(=O)c2cccc(Cl)c2)CC1,12.7%,
CC(=O)NC(CC(=O)Nc1ccc(S(=O)(=O)N2CCOCC2)cc1)c1ccccc1 (configuration not stated),21.1%,
O=C(N/N=C/c1ccc([N+](=O)[O-])cc1)C(=O)N1CCCC1,10.7%,
Cc1nc(CN2CCN(C(=O)CCc3nnc(Cc4c[nH]c5ccccc45)o3)CC2)cs1,5.06%,
Cc1ccc([N+](=O)[O-])cc1S(=O)(=O)N1CCCN(C)CC1,10.7%,
COc1ccc(OCC(=O)Nc2cc(C)c(Cl)cc2OC)c([N+](=O)[O-])c1,12.2%,
CC(C)CN1CCNC(=O)C1CC(=O)N(C)CC1CCOCC1 (configuration not stated),-15.8%,
